“And” between values parts separate entries of the source, which are not always exact repeats. Identical values can stand only once. The source made the active and inactive calls. The rule behind the calls is not given here.
The compounds below were run against Pantothenate synthetase (Mycobacterium tuberculosis (strain ATCC 25618 / H37Rv)) (UniProt P9WIL5) (assay: Recombinant Mtb pantothenate synthetase (PanC) inhibitors, coupled enzyme, confirmatory (AID 375;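 note: 0% = full reaction with vehicle and 100% = no enzyme background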)). Conditions: coupled enzyme assay; at 10 µM, hits give high values.
Pantothenate synthetase (Mycobacterium tuberculosis (strain ATCC 25618 / H37Rv)), sequence (P9WIL5 whole entry, looked up): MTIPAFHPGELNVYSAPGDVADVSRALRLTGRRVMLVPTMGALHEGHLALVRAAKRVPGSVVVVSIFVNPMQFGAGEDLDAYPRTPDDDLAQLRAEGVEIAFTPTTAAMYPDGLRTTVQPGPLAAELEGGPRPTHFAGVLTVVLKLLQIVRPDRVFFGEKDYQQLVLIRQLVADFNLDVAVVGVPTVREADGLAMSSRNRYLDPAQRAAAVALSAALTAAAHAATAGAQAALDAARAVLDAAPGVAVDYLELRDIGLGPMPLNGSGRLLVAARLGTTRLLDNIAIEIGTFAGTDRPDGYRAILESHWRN

Q: Which inhibition does the source give for `CC(C)C(NC(=O)c1ccc(S(=O)(=O)N2CCOCC2)cc1)c1nc2ccccc2[nH]1` (stereo not given) here?
A: Its inhibition is 0% (inactive).

Q: `Cc1ccccc1N1CC(c2nc3ccccc3[nH]2)CC1=O` (stereo not given) was tested. Which inhibition did it give?
A: Its inhibition is 0% (inactive).

Q: For `Cc1ccc(-n2ncc3c(N4CCN(c5ccccc5)CC4)ncnc32)c(C)c1`, which inhibition is on record?
A: The inhibition was 0% (inactive).

Q: `COc1ccc(NC(=O)c2cc(C(C)C)on2)c(OC)c1` was tested. Which inhibition did it give?
A: The inhibition was 0% (inactive).

Q: Which inhibition does the source give for `O=C(CSc1nnc(C2CC2)n1Cc1ccccc1)c1ccc(S(=O)(=O)N2CCOCC2)cc1` here?
A: Its inhibition is 0% (inactive).

Q: With `O=C(O)C1CC(=O)N(c2ccc(OCc3ccccc3Cl)cc2)C1` (stereo not given) as the compound, how does the inhibition read?
A: Its inhibition is 0% (inactive).

Q: With `Cc1cc(C)nc(NC(=O)c2c(-c3c(Cl)cccc3Cl)noc2C)n1` as the compound, how does the inhibition read?
A: The inhibition was 2% (inactive).

Q: With `O=C(Cn1cnc2ccccc2c1=O)NCCC(=O)N1CCN(Cc2ccccc2)CC1` as the compound, how does the inhibition read?
A: Its inhibition is 0% (inactive).

Q: `CC1(C)CC(=O)C=C(NCCN2CCN(C(=O)Nc3ccccc3)CC2)C1` was tested. Which inhibition did it give?
A: The inhibition was 5% (inactive).

Q: Which inhibition does the source give for `c1ccc(CN(CC2=NCCN2)c2ccccc2)cc1` here?
A: The inhibition was 0% (inactive) and 2% (inactive).

Q: `O=C(Nc1ccccc1)c1cccnc1N1CCOCC1` was tested. Which inhibition did it give?
A: The inhibition was 0% (inactive).

Q: For `COCCOC(=O)c1[nH]c2c(c1C)C(=O)CC(c1ccco1)C2` (stereo not given), which inhibition is on record?
A: Its inhibition is 3% (inactive).

Q: How did the inhibition turn out when `c1ccc2c(c1)Cc1cc(CN3CCOCC3)ccc1-2` was run?
A: The inhibition was 3% (inactive).

Q: With `CC(=O)NCCCCCCNC(C)=O` as the compound, how does the inhibition read?
A: The inhibition was 0% (inactive).

Q: With `COCCNC(=S)c1ccc(OC)cc1` as the compound, how does the inhibition read?
A: Its inhibition is 5% (inactive).

Q: For `CN(CC(=O)NCCC1=CCCCC1)S(=O)(=O)c1ccc2c(c1)CCC(=O)N2`, which inhibition is on record?
A: The inhibition was 0% (inactive).

Q: `CC(=O)Nc1cccc(OCC(O)Cn2cnc3ccccc32)c1` (stereo not given) was tested. Which inhibition did it give?
A: The inhibition was 0% (inactive).

Q: `c1cn2cc(CSC3CCCCC3)nc2s1` was tested. Which inhibition did it give?
A: The inhibition was 2% (inactive).

Q: `O=C(c1cccn2c(=O)c3cc(Cl)ccc3nc12)N1CCOCC1` was tested. Which inhibition did it give?
A: The inhibition was 3% (inactive).

Q: With `COC(=O)c1ccccc1NC(=O)Nc1cc(C)cc(C)n1` as the compound, how does the inhibition read?
A: The inhibition was 2% (inactive).

Q: For `COc1ccc(C(=O)NCC(=O)NC2=NCCS2)cc1`, which inhibition is on record?
A: Its inhibition is 0% (inactive).

Q: Which inhibition does the source give for `CCCCOC(=O)CN1C(=O)c2ccc(C(=O)OCCCC)cc2C1=O` here?
A: Its inhibition is 0% (inactive).

Q: For `CCC1(C(=O)OC)NC(c2cccc(F)c2)C2C(=O)N(C)C(=O)C21` (stereo not given), which inhibition is on record?
A: The inhibition was 3% (inactive).

Q: With `COc1ccc(-n2c(=O)cc(N3CCN(Cc4ccccc4)CC3)[nH]c2=O)cc1` as the compound, how does the inhibition read?
A: Its inhibition is 0% (inactive).

Q: Which inhibition does the source give for `CSc1nnc(-c2cnccn2)n1Cc1ccccc1` here?
A: Its inhibition is 0% (inactive).

Q: `CCOC(=O)c1[nH]c2ccc(F)cc2c1NC(=O)C(C)N1CCc2cc(OC)c(OC)cc2C1` (stereo not given) was tested. Which inhibition did it give?
A: Its inhibition is 3% (inactive).

Q: With `Cc1ccc(-c2nnn(CC(=O)N(Cc3cccs3)C(C(=O)NC(C)(C)C)c3ccc(C)o3)n2)o1` (stereo not given) as the compound, how does the inhibition read?
A: Its inhibition is 0% (inactive).

Q: For `CCOC(=O)N1CCN(C(=O)c2c(-c3ccccc3)noc2C)CC1`, which inhibition is on record?
A: Its inhibition is 0% (inactive).

Q: Which inhibition does the source give for `O=C(CSc1nc(-c2ccccc2)cs1)NC(=O)NCc1ccco1` here?
A: The inhibition was 0% (inactive).

Q: How did the inhibition turn out when `CCCCn1c(NCc2ccccc2O)nc2ccccc21` was run?
A: Its inhibition is 0% (inactive).

Q: `CCOC(=O)c1sc(NC(=O)CSc2nnc(-c3ccc(OC)cc3)n2CCOC)nc1C` was tested. Which inhibition did it give?
A: The inhibition was 6% (inactive).

Q: With `CCn1cc(C(=O)NCCCOC)c(=O)c2cc(S(=O)(=O)N(C)C)ccc21` as the compound, how does the inhibition read?
A: Its inhibition is 0% (inactive).

Q: For `Cc1nc(C)c(C(=O)C2=C(O)C(=O)N(CCN3CCOCC3)C2c2cccnc2)s1` (stereo not given), which inhibition is on record?
A: Its inhibition is 13% (inactive).

Q: For `COc1ccc(C/C(O)=C(\C#N)c2nc3ccccc3s2)cc1`, which inhibition is on record?
A: The inhibition was 4% (inactive).

Q: `Cc1ccc(C)c(Cn2c(=O)n(CCC(=O)NCc3ccco3)c(=O)c3sccc32)c1` was tested. Which inhibition did it give?
A: The inhibition was 9% (inactive).

Q: Which inhibition does the source give for `O=C(O)c1ccc(COc2c(F)c(F)cc(F)c2F)cc1` here?
A: The inhibition was 0% (inactive).

Q: For `Cc1cc(NC(=O)COC(=O)c2cccc(S(=O)(=O)N3CCOCC3)c2)no1`, which inhibition is on record?
A: The inhibition was 1% (inactive).

Q: How did the inhibition turn out when `c1ccc(CNC2=NCCC2)nc1` was run?
A: Its inhibition is 0% (inactive).

Q: How did the inhibition turn out when `Cc1ccc(-n2c3c(cc(C(=O)NC4CCSC4=O)c2=O)C(=O)CC(C)(C)C3)cc1` (stereo not given) was run?
A: The inhibition was 0% (inactive).

Q: How did the inhibition turn out when `COc1cccc(C2=NOC(C(=O)Nc3ccc(C(C)=O)cc3)C2)c1` (stereo not given) was run?
A: Its inhibition is 0% (inactive).
